Consider 51 molecules from PubChem BioAssay AID1851 (National Center for Advancing Translational Sciences (NCATS), 2009).

One may read the AC50 as the midpoint of the concentration-response curve, whichever way the signal moves.

Each structure is given as a SMILES string. About 2,600 (16%) of roughly 16,000 compounds were called active. Inconclusive results (about 20%) are left out. A selection follows. Values without a mark were called inactive. Calls come from the whole dose curve; as a rule, active = well fitted curve in the direction sought with a large enough effect; inconclusive = small, poorly fitted or top-dose-only effect, or effect the other way; inactive = no such curve, though single readings can be large or run the other way.
% is set by controls: 0 for no effect and ±100 for the full control effect.

Chain of Cytochrome P450 2D6 (Homo sapiens) (P10635 whole entry, looked up): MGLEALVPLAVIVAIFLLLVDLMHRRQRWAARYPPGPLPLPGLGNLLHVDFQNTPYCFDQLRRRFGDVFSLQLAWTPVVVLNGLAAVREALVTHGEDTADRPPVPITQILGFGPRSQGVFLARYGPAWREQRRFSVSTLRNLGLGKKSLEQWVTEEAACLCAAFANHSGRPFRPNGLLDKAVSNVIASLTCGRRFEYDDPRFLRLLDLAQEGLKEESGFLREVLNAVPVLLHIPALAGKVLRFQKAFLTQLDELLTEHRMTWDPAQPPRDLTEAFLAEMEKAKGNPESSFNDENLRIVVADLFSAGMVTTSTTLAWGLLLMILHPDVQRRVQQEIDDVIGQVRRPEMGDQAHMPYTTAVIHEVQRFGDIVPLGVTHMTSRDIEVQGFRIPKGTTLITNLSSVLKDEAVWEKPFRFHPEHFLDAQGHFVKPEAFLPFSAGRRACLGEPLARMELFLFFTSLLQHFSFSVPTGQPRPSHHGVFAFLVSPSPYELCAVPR

This assay addresses Cytochrome P450 2D6 (Homo sapiens) (UniProt P10635). Briefly: Cytochrome panel assay with activity outcomes. To be noted: recombinant CYP, pro-luciferin dealkylation, luminescence, p450-cyp2d6; series mostly up to 57.1 µM; activity, negative = inhibition: at the top concentration.
As to `Nc1ccc(O)c(C(=O)O)c1`, the “activity, negative = inhibition” value is -14.1% [at 25.6 µM].
As for `CCNc1ncc2nc(CCc3ccccc3)c(=O)n(C3CC3)c2n1`, the AC50 was 0.398 µM (active).
For the molecule `COc1ccccc1NC(=S)NNC(=O)c1c(Cl)c(C)nn1C`, the “activity, negative = inhibition” value is -7.8%.
On the same count and under the same terms, with `COc1ccc(NC(=O)N2CCC3(CC2)CCN(S(C)(=O)=O)CC3)cc1` the figure was -3.87%; with `Cc1cccc(N(CC(=O)N2CCOCC2)S(C)(=O)=O)c1`, 6.15%; with `O=C(Nc1cccc2[nH]ncc12)c1ccc(F)cc1`, -11.5%.
The same measure, in the same setting: with `O=C(O)[C@@H]1[C@@H]2C[C@H]([C@@H](Br)[C@H]2N2C(=O)CCC2=O)[C@@H]1C(=O)O` the figure was -2.86% [at 11.4 µM]; with `O=C(NCc1ccco1)c1cc(C(=O)C2CC2)c[nH]1`, 4.02%.
On the same count and under the same terms, with `Cc1nn(CC(=O)NCCN2CCOCC2)c(C)c1[N+](=O)[O-]` the figure was 0.91%; with `COCCCNC(=O)c1c(N)n(/N=C/c2ccccn2)c2nc3ccccc3nc12`, -5.07%.
Take `CN(C)Cc1ccccc1-c1ccc2ncnc(NCc3ccccc3)c2c1`: the AC50 is 7.94 µM (active).
On to `CCN(CC)C(=O)CSc1nnc(CNc2ccc(F)cc2)o1`, for which the “activity, negative = inhibition” value was 16.3%.
As for `CC1(C)CC(NC(=O)c2ccc3c(c2)OCO3)CC(C)(C)N1`, the “activity, negative = inhibition” value was -9.2%.
Still for that read-out and setting: with `COCCNC(=O)c1onc(CSc2ccc(Cl)cc2)c1C(=O)O` the figure was -14%; with `COC(=O)[C@H]1C[C@@H]1[C@H](NC(=O)c1cc(C)on1)c1ccccc1`, -6.31%.
Regarding `Cc1ccc(NC(=O)/C(=C/c2cccc([N+](=O)[O-])c2)NC(=O)C2CCCCC2)c(C)c1`, the “activity, negative = inhibition” value was -22.1%.
In the case of `Cc1cc(NC(=O)Nc2ccc(F)cc2)no1`, the “activity, negative = inhibition” value was -4.04%.
Consider `CCOC(=O)N/N=C1/C[C@@H](O)[C@@H](O)[C@@H]2[C@@H]3C(=O)N(c4cccc(Oc5ccccc5)c4)C(=O)[C@H]3CC[C@H]12`, for which the activity, negative = inhibition is 2.57% [at 11.4 µM].
On the same count and under the same terms, with `CC(C)CN1CC2(CCN(C(=O)c3cccc(F)c3)CC2)C1` the figure was 7.2%; with `CCOc1ccc(NC(=O)C(=O)NCC2CCCN2CC)cc1` (stereo unspecified), -7.58%.
Same read-out and setting: with `CCOC(=O)NNC1CC(=O)N(c2ccc(OC)cc2)C1=O` (stereo unspecified) the figure was -3.68%.
On to `COc1cc(C(=O)N2CCN(C(=O)c3ccccc3)CC2)cc(OC)c1OC`, for which the “activity, negative = inhibition” value was -0.531%.
On the same count and under the same terms, under `COc1ccc(S(N)(=O)=O)cc1C(=O)NCCCN1CCN(c2cccc(Cl)c2)CC1` stands -25.8%; under `CCC(c1nnnn1CCOC)N1CCN(C(=O)c2ccco2)CC1` (stereo unspecified), -6.06%.
`c1cncc(-c2cc(-n3ccnc3)ncn2)c1`: the AC50 is 15.8 µM (active).
`COC(=O)CSC1=C(C#N)C(c2cccc(F)c2)CC(=O)N1` (stereo unspecified): the “activity, negative = inhibition” value is -27.1%.
As for `CC(C)(C)c1cc(C(=O)O)c(CN2CCCCC2)o1`, the “activity, negative = inhibition” value is 25.2%.
With `O=C1CC(N(O)C2CC(=O)N(Cc3ccccc3)C2=O)C(=O)N1Cc1ccccc1` (stereo unspecified), the “activity, negative = inhibition” value was -14.7%.
With `Cc1cc(=O)oc(C)c1C(=O)N1CCCCC1`, the “activity, negative = inhibition” value was 15.6%.
For `O=C(NCCCn1ccnc1)c1ccc(Br)c(S(=O)(=O)N2CCOCC2)c1`, the AC50 is 0.316 µM (active).
Take `CN(Cc1ccco1)c1ncnc2ccc(-c3cccnc3)cc12`: the AC50 was 2 µM (active).
On to `CC1(C)C(=O)C(c2ccccc2)=C2CN3C(=O)N(CCc4ccccc4)C(=O)C3(Cc3ccccc3)C=C21` (stereo unspecified), for which the “activity, negative = inhibition” value is -0.396%.
Turning to `Cc1ccc(C)c(N/C(N)=N/c2nc(C)cc(C)n2)c1`, the AC50 is 0.794 µM (active).
On the same count and under the same terms, with `COc1ccc(S(=O)(=O)N2CCC[C@H]2C(=O)NC2=NCCS2)cc1` the entry was “inactive”.
For `COc1ccc(CCNC(=O)COC(=O)c2cnc(C)cn2)cc1`, the “activity, negative = inhibition” value is -5.73%.
With `COC(=O)CC[C@@H](C)[C@H]1CC[C@H]2[C@H]3CC[C@H]4C[C@@H]5CC[C@@]4(C)C3(O5)[C@@H](Br)[C@@H](Br)[C@@]12C`, the activity, negative = inhibition was -11.7% [at 11.4 µM].
The same measure, in the same setting: under `COCCn1c(=O)cnc2cnc(Oc3ccc(OC)cc3)nc21` stands -4.11%.
`Cc1cccc(C)c1NC(=O)CN1CCN(CCCC(c2ccc(F)cc2)c2ccc(F)cc2)CC1`: the AC50 was 5.01 µM (active).
In the case of `Cc1ccc(S(=O)(=O)N[C@H](C(=O)Oc2ccc3c(C(F)(F)F)cc(=O)oc3c2)c2ccccc2)cc1`, the “activity, negative = inhibition” value was -6.64%.
On the same count and under the same terms, under `COc1cccc(Cn2c(=O)c(-c3ccccc3)nc3cnc(N4CCN(C)CC4)nc32)c1` stands 8.89%.
On to `CCOC(=O)N1CCN(C(=O)CNCc2cccs2)CC1`, for which the AC50 is 3.98 µM (active).
`Cc1cnc(CNc2ccnc(-c3ccoc3)n2)cn1`: the “activity, negative = inhibition” value was -4.01%.
Take `c1ccc(-c2nnc(SCc3nc4ccccc4[nH]3)n2Cc2ccco2)cc1`: the AC50 was 6.31 µM (active).
Regarding `C[N+](C)(C)c1ccc([C@H](N)C(=O)O)cc1`, the activity, negative = inhibition was 6.78% [at 11.4 µM].
`CCN1CCN(c2nc(-c3ccccn3)nc3ccccc23)CC1`: the “activity, negative = inhibition” value was -25.3%.
Same read-out and setting: under `CC12CCC(C(=O)Nc3ccccc3Br)(C/C1=N\O)C2(C)C` (stereo unspecified) stands 8.66%; under `O=S(=O)(c1ccccc1)N1CCC2(CCCN(c3cccc(-c4ccccc4)c3)C2)CC1`, 1.98%; under `CCCn1c(-c2ccccc2)nc2c(=O)n(C)c(=O)[nH]c21`, 19.4%.
Same read-out and setting: under `COc1ccc(C(=O)Nc2ccc3c(c2)nc(CN2CCN(C(C)=O)CC2)n3C)cc1` stands -2.59%.
With `CCOc1ccc(CCNC(=O)CCCN2C(=O)c3ccccc3C2=O)cc1OCC`, the “activity, negative = inhibition” value is -8.45%.
The same measure, in the same setting: with `CCOC(=O)c1ccc(Nc2nc(=O)c3cccnc3s2)cc1` the figure was 14.5%.
